# Assay results from PubChem BioAssay (NCATS).
# Results filed as inconclusive are left out. Entries that show only a call come without a potency. Activity calls are given as the source filed them. Calls follow the shape of the dose curve; as a rule, active = well fitted cell-killing curve with a large enough effect; inconclusive = small, poorly fitted or top-dose-only effect, or effect the other way; inactive = no such curve, though single readings can be large or run the other way. Peptide text beside a SMILES is read from it.
# Test: Quantitative High-Throughput drug screen in 47 multiple myeloma cell lines against the NCATS MIPE library collection: AMO1_DSMZ cell viability assay (AID 1918927; also: nearly all actives have a fitted effect of over 30% in size)
# Conditions: AMO1 myeloma cells viability, CellTiter-Glo ATP luminescence, 48 h; series mostly up to 45.8 µM
# Source text: PI: Beverly A. Mock Ph.D.
# Laboratory of Cancer Biology and Genetics,
# Center for Cancer Research, National Cancer Institute,
# National Institute of Health, Bethesda, Maryland
# Drug resistance and disease progression are common in multiple myeloma (MM) patients, underscoring the need for new therapeutic combinations. […] We hypothesized that effective combinations would reduce MYC expression and enhance p16 activity. […] These preclinical data identify potentially useful drug combinations for evaluation in drug-resistant MM and reveal potential mechanisms of combined drug sensitivity.
# Described herein is the primary MIPE qHTS used to cherrypick compounds. Validated compounds were then further tested for potential synergistic activiy.
# [1] Peat TJ, Gaikwad SM, Dubois W, Gyabaah-Kessie N, Zhang S, Gorjifard S, Phyo Z, Andres M, Hughitt VK, Simpson RM, Miller MA, Girvin AT, Taylor A, Williams D, D'Antonio N, Zhang Y, Rajagopalan A, Flietner E, Wilson K, Zhang X, Shinn P, Klumpp-Thomas C, McKnight C, Itkin Z, Chen L, Kazandijian D, Zhang J, Michalowski AM, Simmons JK, Keats J, Thomas CJ, Mock BA. Drug combinations identified by high-throughput screening promote cell cycle transition and upregulate Smad pathways in myeloma. Cancer Lett. 2023 Aug 1;568:216284. doi: 10.1016/j.canlet.2023.216284. Epub 2023 Jun 24. PMID: 37356470; PMCID: PMC10408729.
# SEQUENCE No. (e.g., 1, 2, 3, etc.); […] (e.g., Cells, Incubation, Reagent, etc.); VALUE and DESCRIPTION.
# 1; Cells; 5 uL; white, solid bottom 1536-well Greiner assay plate.
# 2; Compounds; 23 nL; Kalypsis pin tool (Wako USA) equipped with a 1536-well pin head to transfer to the assay plates.
# 3; Incubation; 48 hours; 37C incubation.
# 4; Reagent;5uL; CellTiter Glo (Promega).
# 5; Detector; 425V; Luminescence; Viewlux PerkinElmer.
# NOTES (numbers refer to Sequence numbers above)
# 1. The cell-based screening methods employed in this study were like those previously published. Briefly, the corresponding myeloma cell lines were screened in 1,536-well plates with 500 cells, 5-uL per well for inhibition of cell viability (assessed by measuring ATP levels with CellTiterGlo).
# 2. NCATS MIPE 4.0 library of approved and investigational drugs were added using the Kalypsis pin tool. Wells treated with DMSO only for 100% viability and media only wells for 0% viability were used as controls.
# 3. The assay plates were covered and incubated for 48 hours in a 37C, 5% CO2 incubator with controlled humidity.
# 4. After 48 hours, CellTilter-GloTM luminescent substrate mix (Promega) reagent was added to the assay plate and plates we incubated for 5 min at room temperature.
# 5. Signal was measured as median relative luminescence units on a ViewLux (PerkinElmer) multiplate reader.
# [1] Heske CM, Davis MI, Baumgart JT, Wilson K, Gormally MV, Chen L, Zhang X, Ceribelli M, Duveau DY, Guha R, Ferrer M, Arnaldez FI, Ji J, Tran HL, Zhang Y, Mendoza A, Helman LJ, Thomas CJ. Matrix Screen Identifies Synergistic Combination of PARP Inhibitors and Nicotinamide Phosphoribosyltransferase (NAMPT) Inhibitors in Ewing Sarcoma. Clin Cancer Res. 2017 Dec 1;23(23):7301-7311. doi: 10.1158/1078-0432.CCR-17-1121. Epub 2017 Sep 12. PMID: 28899971; PMCID: PMC6636827.
# Potency is read from the fitted curve at half-maximal effect.
row,Compound,Potency
1,COCCCOc1ccnc(CS(=O)c2nc3ccccc3[nH]2)c1C (stereo not given),inactive
2,CCOC(=O)C1=C(O)C(=O)N(Cc2ccccc2)C1,inactive
3,CCCS(=O)c1ccc2nc(NC(=O)OC)[nH]c2c1 (stereo not given),inactive
4,CNC[C@H](O)c1ccc(O)c(O)c1,inactive
5,N=C(N=C(N)N)N1CCOCC1,inactive
6,C[C@@H](c1ncncc1F)[C@](O)(Cn1cncn1)c1ccc(F)cc1F,inactive
7,CCC(C)(Oc1ccc(C2(c3ccc(OC(C)(CC)C(=O)O)cc3)CCCCC2)cc1)C(=O)O (stereo not given),inactive
8,CC(S)C(=O)NCC(=O)O (stereo not given),inactive
9,Cc1cc(O)c2c(c1)C(=O)c1cc(O)cc(O)c1C2=O,inactive
10,CC(=O)NC[C@H]1CN(c2ccc(N3CCOCC3)c(F)c2)C(=O)O1,inactive
11,c1ccc2[nH]c(-c3cscn3)nc2c1,inactive
12,O=C(O)c1cccc(-c2noc(-c3ccccc3F)n2)c1,inactive
13,CCOC(=O)c1c(C)n(C)c2ccc(O)cc12,inactive
14,CN(c1nccc(=O)[nH]1)C1CCN(c2nc3ccccc3n2Cc2ccc(F)cc2)CC1,inactive
15,COc1cc(OC)c(C(=O)CCCN2CCCC2)c(OC)c1,inactive
16,Nc1ccn([C@@H]2O[C@H](CO)[C@@H](O)C2O)c(=O)n1 (stereo not given in full),inactive
17,CC(C)c1ccc2c(c1)c(SC(C)(C)C)c(CC(C)(C)C(=O)O)n2Cc1ccc(Cl)cc1,inactive
18,Cc1nc2n(c(=O)c1CCN1CCC(c3noc4cc(F)ccc34)CC1)CCCC2,inactive
19,O=c1cc(N2CCOCC2)oc2c(-c3ccccc3)cccc12,inactive
20,N=C(N)c1ccc2cc(OC(=O)c3ccc(N=C(N)N)cc3)ccc2c1,inactive

row,Compound,Potency
1,CN(C)C(=O)[C@H](O)[C@H](Cc1ccccc1)NC(=O)c1cc2cc(Cl)ccc2[nH]1,6.62 µM (active)
2,CC(C)(S)[C@@H](N)C(=O)O,inactive
3,CCOC(=O)C(C)Oc1cccc2c(=O)n(CC(=O)Nc3ccc4c(c3)OCCO4)ccc12 (stereo not given),16.6 µM (active)
4,O=c1c(O)c(-c2cc(O)c(O)c(O)c2)oc2cc(O)cc(O)c12,inactive
5,Cc1nc(Nc2ncc(C(=O)Nc3c(C)cccc3Cl)s2)cc(N2CCN(CCO)CC2)n1,2.64 µM (active)
6,Cc1cc2c(s1)Nc1ccccc1N=C2N1CCN(C)CC1,inactive
7,COc1c2occc2cc2ccc(=O)oc12,inactive
8,CS(=O)(=O)OCCCCOS(C)(=O)=O,inactive
9,COC(=O)C1=C(C)NC(C)=C(C(=O)OC(C)C)C1c1cccc2nonc12 (stereo not given),inactive
10,CCCCc1ccc2nc(NC(=O)OC)[nH]c2c1,inactive
11,O=c1oc2cc(O)ccc2s1,23.5 µM (active)
12,O=C1c2c(O)cc(O)cc2OC(c2ccc(O)c(O)c2)C1O (stereo not given),inactive
13,CN(C)c1ccc(O)c2c1C[C@H]1C[C@H]3[C@H](N(C)C)C(=O)C(C(N)=O)=C(O)[C@@]3(O)C(=O)C1=C2O,inactive
14,CCC1=C(C)CN(C(=O)NCCc2ccc(S(=O)(=O)NC(=O)NC3CCC(C)CC3)cc2)C1=O (stereo not given),inactive
15,Cc1nc(-c2ccc(OCC(C)C)c(C#N)c2)sc1C(=O)O,inactive
16,COC(=O)C1=C(C)NC(C)=C(C(=O)OCCCN2CCC(c3ccccc3)(c3ccccc3)CC2)C1c1cccc([N+](=O)[O-])c1 (stereo not given),inactive
17,C[C@H](Cc1ccc(O)c(O)c1)[C@@H](C)Cc1ccc(O)c(O)c1,7.43 µM (active)
18,COC(=O)[C@H](Cc1ccccc1)NC(=O)[C@@H](N)CC(=O)O (H-Asp-Phe-OMe),inactive
19,CN(C)CCCC1(c2ccc(F)cc2)OCc2cc(C#N)ccc21 (stereo not given),inactive
20,COc1cc(Nc2c(C#N)cnc3cc(OCCCN4CCN(C)CC4)c(OC)cc23)c(Cl)cc1Cl,8.33 µM (active)
